Source: PubChem BioAssay AID686978 (National Center for Advancing Translational Sciences (NCATS), 2013)
Among all 420,000 compounds or so, about 64,000 (15%) were called active. About 27% were inconclusive and are not listed. A selection follows. Values without a mark were called inactive. Calls follow the shape of the dose curve; as a rule, active = well fitted inhibition curve with a large enough effect; inconclusive = small, poorly fitted or top-dose-only effect; inactive = flat fitted curve, though single readings scatter.

Assay: qHTS for Inhibitors of human tyrosyl-DNA phosphodiesterase 1 (TDP1): qHTS in cells in absence of CPT; also: nearly all actives have a fitted effect of over 55% in size
Conditions: DT40 Tdp1-/- hTDP1 cells, no CPT, ATP luminescence, 48 h; activity change, negative = growth inhibition: at 46.2 µM (top of the series)
Outline: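 A cellular qHTS used chicken DT40 cells lacking endogenous Tdp1 but carrying stably transfected human TDP1. Compounds were applied without camptothecin, and cell growth kinetics were judged by ATP-dependent luminescence after ≥48 hr.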
% is scaled to controls: 0 for no effect and ±100 for the full control effect; potency is read from the fitted curve at half-maximal effect.

Compound | activity change, negative = growth inhibition [%] | Potency
O=C(CNS(=O)(=O)c1ccccc1)N1CCN(C(=O)c2ccco2)CC1 | 1.35 | 
CC1=C(C(=O)N(C)C)CC(CC(=O)NCCc2ccccn2)C(=O)N1CCC1=CCCCC1 (stereo unspecified) | -10.7 | 
COCc1[nH][nH]c(=O)c1C=Nc1ccc(F)cc1F | 0.924 | 
O=C(CC1CCCCC1)NCc1ccc(F)cc1 | -0.903 | 
O=C(NCc1cn2ccsc2n1)Nc1ccc(Cl)cc1 | -20.7 | 
CCCCCCCCOC1OC(CO)C(O)C(O)C1NC(C)=O (stereo unspecified) | -3.29 | 
O=C1c2cccc3cccc(c23)N1CN1CCN(c2ccccn2)CC1 | 4.31 | 
Brc1ccccc1C1Nc2cccc3cccc(c23)N1 | -26.5 | 
CC(C)=NN1C(=O)c2ccccc2NC1(C)C | -4.65 | 
CCOC(=O)C1C(c2ccc(O)cc2)NC(=O)NC1(O)C(F)(F)F (stereo unspecified) | 16.9 | 
CCN(C(=O)Cn1c(=O)nc(-c2ccccc2)c2cc(Cl)ccc21)c1cccc(C)c1 | -6.07 | 
COC(=O)CSc1ncnc2c1cnn2-c1ccc(C)cc1C | -16.2 | 
CCNC(=O)N1c2ccccc2Sc2ccccc21 | -18 | 
Cc1cc(NS(=O)(=O)c2ccc(NC(=O)C(C)Oc3cccc(C)c3C)cc2)nc(C)n1 (stereo unspecified) | 1.7 | 
COC(=O)c1ccccc1NC(=O)c1ccc(COc2ccccc2Cl)o1 | -23.7 | 
Cc1cc(C(F)F)nn1CC(=O)NC1CCCCCC1 | 2.11 | 
COc1cc(CC(=O)Nc2nc(-c3ccc(F)c(F)c3)cs2)cc(OC)c1OC |  | 5.8 µM (active)
O=C(Nc1ccc(-c2csc(Nc3cccc(C(F)(F)F)c3)n2)cc1)c1cccc(C(F)(F)F)c1 |  | 6.51 µM (active)
Cc1ccc(-c2nc3ccccn3c2Nc2c(C)cccc2C)o1 |  | 18.4 µM (active)
O=S(=O)(NCc1ccc2c(c1)OCO2)c1cccc2nsnc12 | 11.7 | 
CCn1c(SCC(=O)Nc2cc(C)ccc2C)nnc1-c1cnccn1 | -12 | 
CCc1ccnc(NC(=O)Nc2ccc(OCc3ccccc3)cc2)c1 | -9.03 | 
COC(=O)c1cccc(NC(=O)CN2CCC(NC(=O)c3cc(OC)c(OC)c(OC)c3)CC2)c1 |  | 16.4 µM (active)
CC(=O)CSc1nc(CCc2ccccc2)c(C#N)c(=O)[nH]1 | -5.37 | 
COc1ccc(CC(N)C(=O)NC2C(O)[C@H](n3cnc4c(N(C)C)ncnc43)O[C@@H]2CO)cc1 (stereo partly specified) |  | 22.1 µM (active)
COc1ccc(/C=C2/C(=O)N(c3ccccc3)N=C2C)c(OC)c1 | 9.93 | 

Compound | activity change, negative = growth inhibition [%] | Potency
Cc1nc(COc2cccc(Cl)c2)sc1C(=O)/C=C/N(C)C | -10.1 | 
COc1ccc(Br)cc1/C=N/NC(=O)c1cccc(S(=O)(=O)N2CCOCC2)c1 | -49.8 | 
O=C(CC1Oc2ccccc2NC1=O)NCCCN1CCN(Cc2ccccc2)CC1 (stereo unspecified) | 0.2 | 
COc1cc(OC)cc(-c2nc3nc(C)c(CCC(=O)Nc4ccc(C)cc4)c(C)n3n2)c1 | -28.1 | 
Cc1ccc(C(=O)NNC2=Nc3cc([N+](=O)[O-])ccc3OC2)cc1 | -28 | 
CC(C)(C)C(=O)CCN1C(=O)C2(OCCO2)c2ccccc21 | -3.5 | 
COc1ccc(S(=O)(=O)Nc2cccnc2)c(Cl)c1Cl | -22.8 | 
COC(=O)c1c(NC(=O)CCCC(=O)O)sc2c1CCCCC2 | 1.24 | 
O=C1CN(C(=O)COC(=O)C2CC(=O)N(Cc3ccco3)C2)c2ccccc2N1 (stereo unspecified) | -19.4 | 
CC1=C(C(=O)N2CCOCC2)CC(CC(=O)NCc2cccs2)C(=O)N1CCCN1CCCC1=O (stereo unspecified) | -1.36 | 
COc1ccc(C(=O)NC2CC2)cc1OC1CCN(C/C=C/c2ccccc2)CC1 |  | 23.1 µM (active)
Cc1cc(/C=C2/NC(=O)NC2=O)c(C)n1-c1cccnc1 | -0.13 | 
CCn1c(SCC(=O)NC2CCCC2)nnc1-c1ccoc1C | -5.53 | 
CCOC(=O)n1c(SCC(=O)N(CC)CC)nc2ccccc21 | -16.7 | 
Cc1ccc(CN2CCC(n3nccc3NC(=O)CCCc3ccccc3)CC2)o1 | -21.2 | 
C[n+]1ccc(C(=O)NCc2ccccc2)cc1 | 4.77 | 
O=C(NCCc1ccc(F)cc1)c1n[nH]c2ccccc12 | -12.6 | 
COc1ccc(Cl)cc1NC(=O)CN(C)C(=O)c1cc2ccccc2cc1OC |  | 18.4 µM (active)
CCOc1ccc(CCNC(=O)COC(=O)c2ccc(C)c(S(=O)(=O)N3CCOCC3)c2)cc1OCC | -3.81 | 
CC(C)C12CN3CC(C(C)C)(CN(C1)C3c1ccc(OCc3ccccc3)cc1)C2=O (stereo unspecified) | 1.91 | 
O=S(=O)(Cc1ccccc1)c1nc2ccccc2n1Cc1ccccn1 | -1.39 | 
COc1ccc(CNC(=O)c2cc3c(=O)n4ccccc4nc3n(CC3CCCO3)c2=N)cc1 (stereo unspecified) | -22.2 | 
O=C(OCc1nnc(-c2ccccc2)o1)c1ccc2c(c1)C(=O)N(CCc1ccccc1)C2=O | -6.81 | 
CN(C)CCCNC(=O)c1cc(C(=O)Cc2ccc(Cl)cc2)c[nH]1 | -22.6 | 
Cc1oc(-c2ccccc2Cl)[n+]([O-])c1C |  | 23.1 µM (active)
